# Data as given in PubChem BioAssay AID602144 (Vanderbilt Specialized Chemistry Center, 2011).
# Several values for one entry are separate records, joined by “and”; a condition that tells them apart may be missing. Identical values can stand only once. Values without a mark were called inactive. Activity calls are given as the source filed them. No stated cut-off is given here; in the data, active means remaining activity below about 50%; inactive means the rest.
# Target: Phospholipase D1 (Homo sapiens) (UniProt Q13393)
# Test: cellular phospholipase D1 activity inhibition – Calu-1 cells, single concentration (AID 602144);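 further: tested at 200 nM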
# Settings: cellular PLD1 activity, hits give low values
# Chain of Phospholipase D1 (Homo sapiens) (Q13393 whole entry, looked up): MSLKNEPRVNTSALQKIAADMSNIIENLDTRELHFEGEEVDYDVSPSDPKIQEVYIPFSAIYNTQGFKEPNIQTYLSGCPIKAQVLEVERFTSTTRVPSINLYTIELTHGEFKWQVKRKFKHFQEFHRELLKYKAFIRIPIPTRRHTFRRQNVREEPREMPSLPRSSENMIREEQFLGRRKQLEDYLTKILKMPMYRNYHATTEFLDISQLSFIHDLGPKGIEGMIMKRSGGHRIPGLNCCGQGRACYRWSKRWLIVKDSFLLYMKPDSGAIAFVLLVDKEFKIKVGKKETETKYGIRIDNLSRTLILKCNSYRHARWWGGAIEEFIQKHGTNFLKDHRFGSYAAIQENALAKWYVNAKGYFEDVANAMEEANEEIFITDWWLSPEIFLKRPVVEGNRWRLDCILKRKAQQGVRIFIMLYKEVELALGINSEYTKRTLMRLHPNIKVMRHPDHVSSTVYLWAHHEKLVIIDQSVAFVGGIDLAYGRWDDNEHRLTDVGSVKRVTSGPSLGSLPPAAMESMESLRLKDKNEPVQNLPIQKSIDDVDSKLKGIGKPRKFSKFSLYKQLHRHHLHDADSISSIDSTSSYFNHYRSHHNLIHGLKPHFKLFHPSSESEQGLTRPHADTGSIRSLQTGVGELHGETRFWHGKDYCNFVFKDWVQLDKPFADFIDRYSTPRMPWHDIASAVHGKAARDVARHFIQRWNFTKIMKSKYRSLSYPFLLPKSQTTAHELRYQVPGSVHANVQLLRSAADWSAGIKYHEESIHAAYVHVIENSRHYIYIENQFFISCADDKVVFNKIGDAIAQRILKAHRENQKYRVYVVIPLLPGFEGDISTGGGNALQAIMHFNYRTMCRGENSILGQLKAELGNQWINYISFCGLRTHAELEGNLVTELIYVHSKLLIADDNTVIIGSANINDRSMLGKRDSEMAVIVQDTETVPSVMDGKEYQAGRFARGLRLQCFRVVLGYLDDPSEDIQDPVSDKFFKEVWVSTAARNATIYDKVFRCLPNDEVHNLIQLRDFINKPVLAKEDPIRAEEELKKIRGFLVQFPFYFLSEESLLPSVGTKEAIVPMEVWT
# Chain of Phospholipase D1 (Homo sapiens) (Q13393 whole entry, looked up): as above
row,Compound,remaining activity
1,O=C(NCCN1CCC(n2c(=O)[nH]c3ccccc32)CC1)N1c2ccccc2C=Cc2ccccc21,92.3%
2,C[C@@H](CN1CCC(n2c(=O)[nH]c3ccccc32)CC1)NC(=O)COc1ccccc1,28.1% (active)
3,COc1ccccc1NC(=S)NCCN1CCC(n2c(=O)[nH]c3ccccc32)CC1,152%
4,C[C@@H](CN1CCC(n2c(=O)[nH]c3ccccc32)CC1)NC(=O)c1cc2ccccc2s1,28% (active)
5,NCCN1CCC(n2c(=O)[nH]c3cc(Cl)ccc32)CC1 (tested in a mixture with another compound),62.4%
6,O=C(NCCN1CCC2(CC1)CNc1ccccc12)c1ccc2ccccc2c1,43.9% (active)
7,C[C@@H](CN1CCC(n2c(=O)[nH]c3cc(-c4ccc(F)c(F)c4)ccc32)CC1)NC(=O)[C@H]1C[C@@H]1c1ccccc1,59%
8,O=C(NCCN1CCC(C(=O)NCCCN2CCOCC2)CC1)c1ccc2ccccc2c1,68.3%
9,C[C@@H](CN1CCC(n2c(=O)[nH]c3ccc(F)cc32)CC1)NC(=O)c1ccc(F)c(F)c1,13.7% (active)
10,O=c1[nH]c2ccccc2n1C1CCN(CCNS(=O)(=O)c2cccc(C(F)(F)F)c2)CC1,111%
11,C[C@@H](CN1CCC(n2c(=O)[nH]c3ccccc32)CC1)NC(=O)Cc1cccs1,101%
12,C[C@@H](NC(=O)NCCN1CCC(n2c(=O)[nH]c3ccccc32)CC1)c1ccccc1,131% and 118%
